Most compounds without a hit are left out; they make up all but 2.6% or so of the library.
LGR2 inh: Drosophila LGR2 receptor signaling inhibition. inhibition, % at 9.99 µM. 0.35% of 380,000 active. HEK293 LGR2, CRE-luciferase, bursicon-stimulated, 4 h;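 active means drop in luminescence signal, shown as inhibition above about 50% in the replicate tests, limit read from the data, passing the limit was not always enough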;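 further: agonist challenge used bursicon conditioned medium at about half maximal strength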
TROY NFkB inh: blocks TROY-dependent signaling in reporter cells. Q293 LMP1-TROYcd NF-kB luciferase reporter, 4 h. inhibition, % at 10 µM. 0.98% of 360,000 active;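 active means compounds whose plate-normalised and pattern-corrected inhibition of the luciferase reporter signal at the single screening dose is 50% or more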
EWS-Fli block: EWS/Fli transcriptional activity inhibition; A673 NR0B1-luciferase reporter, viability-normalised; inhibition, % at 12.6 µM; 0.67% of 350,000 active;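 active means mean inhibition of at least 50% after viability correction, with every replicate also passing that limit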;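 further: firefly luciferase signal divided by Alamar Blue viability fluorescence both relative to DMSO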
CF NFkB block: blocks PAF-induced NF-kB reporter in cystic fibrosis cells; 0.86% of 360,000 active; AID 588850; inhibition, % at 5 µM; KKLEB NF-kB-GFP reporter, GFP fluorescence overnight;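 active means at least 50% inhibition at 5 µM, scaled per plate between neutral and stimulator controls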;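 further: PAF is a Pseudomonas aeruginosa culture filtrate used as stimulus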
KKLEB tox: counter-screen for CF NF-kB inhibitors: cytotoxicity; 0.36% of 360,000 active; KKLEB CF airway cells viability, ATPlite luminescence, overnight; hits give low values; cells stimulated with P. aeruginosa culture filtrate; activity change (cytotoxicity), % at 5 µM;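 active means corrected activity change at or below -50% at 5 µM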
TWEAK Fn14 block: TWEAK-Fn14 signaling inhibition. 2% of 360,000 active. TWEAK-stimulated Fn14 reporter cells, luciferase luminescence, 8 h. inhibition, % at 10 µM; in the data active means inhibition above about 50%
Each line names hits and unclear results; the compound was inactive in the other large screens.

O=C(CN1CCOCC1)OCCCC1CCCCC1	none (no result: LGR2 inh, EWS-Fli block)
Cc1ccc2c(c1)COc1c3ccc(C(=O)O)cc3nn1-2	LGR2 inh inconclusive, TWEAK Fn14 block 81
O=C(CN1C(=O)C(=O)c2ccccc21)OCN1C(=O)c2ccccc2C1=O	none (no result: LGR2 inh)
COc1ccccc1CNc1ncc(-c2ccc(F)cc2)n1C	none
COc1ccc2cc1Oc1ccc(cc1)C[C@H]1c3cc(c(OC)cc3CCN1C)Oc1c(OC)c(OC)cc3c1[C@H](C2)N(C)CC3	EWS-Fli block 57 (no result: LGR2 inh)
O=C(COc1ccc(Cl)cc1Cl)NC(=O)N1CCCCC1	TWEAK Fn14 block 61 (no result: LGR2 inh, EWS-Fli block)
N/C(=N\OC(=O)Cc1ccccc1[N+](=O)[O-])c1ccccn1	none
COc1ccc(Nc2nc(-c3cccc([N+](=O)[O-])c3)nc3ccccc23)cc1	TWEAK Fn14 block 80 (no result: EWS-Fli block)
CCC(=O)Nc1ccc2c(c1)C(=O)N(C)C[C@@H](OC)[C@@H](C)CN(Cc1cccnc1)[C@@H](C)CO2	none (no result: TROY NFkB inh, CF NFkB block, KKLEB tox, TWEAK Fn14 block)
COc1ccc(NC(=O)C2CCCNC2)cc1OCC(C)C (stereo not given)	none (no result: LGR2 inh, EWS-Fli block)
CCOC(=O)c1cnc2ccccc2c1Nc1ccc2c(c1)OCCO2	TROY NFkB inh 77, TWEAK Fn14 block 92
COc1ccccc1CCNC(=O)CSc1ccc(-c2cccs2)nn1	none
O=C(O)c1ccc(NC2=C(n3nnc4ccccc43)C(=O)c3ccccc3C2=O)cc1	none
COc1ccccc1NC(=S)N1CCCc2ccccc21	TROY NFkB inh 54, TWEAK Fn14 block 66
CO[C@@H]1CN(C)C(=O)c2cc(NC(=O)C3CCCC3)ccc2OC[C@@H](C)NC[C@@H]1C	none (no result: TROY NFkB inh, CF NFkB block, KKLEB tox, TWEAK Fn14 block)
Cc1ccc(N/C=C/C(=O)c2ccco2)c(O)c1	TWEAK Fn14 block 95
COc1ccccc1NC(=O)CSc1ccc(-c2cccs2)nn1	TWEAK Fn14 block 53
C[C@H](CO)N1C[C@H](C)[C@@H](CN(C)C(=O)Nc2ccc(F)cc2)Oc2c(NC(=O)Nc3ccc(F)cc3)cccc2C1=O	none (no result: TROY NFkB inh, CF NFkB block, KKLEB tox, TWEAK Fn14 block)
CC(C)C[C@@H]1CN(CCCC[C@H]2CNC(=O)C(=O)N2CCC2CCCCC2)C(=O)C(=O)N1CCC1CCCCC1	TWEAK Fn14 block 61 (no result: CF NFkB block, KKLEB tox)
Cc1ccc(Nc2nc(-c3cccnc3)nc3ccccc23)cc1	EWS-Fli block 58
O=C(CN1CCN(Cc2ccccc2)CC1)Nc1ccc([N+](=O)[O-])cc1C(=O)Nc1ccccc1F	none (no result: EWS-Fli block)
COc1cccc(-c2nc(NC(C)C)c3ccccc3n2)c1O	TWEAK Fn14 block 68 (no result: LGR2 inh, EWS-Fli block)
N#Cc1c(N)n(C2OC(CO)C(O)C2O)c2ncnc(N)c12 (stereo not given)	LGR2 inh 91, TROY NFkB inh 62, CF NFkB block 89, KKLEB tox -62, TWEAK Fn14 block 101
C[C@@H]1CN([C@H](C)CO)C(=O)c2cc(NS(=O)(=O)c3ccc(Cl)cc3)ccc2O[C@@H]1CN(C)Cc1ccc(C(F)(F)F)cc1	none (no result: TROY NFkB inh, CF NFkB block, KKLEB tox, TWEAK Fn14 block)
CC(C)CCCC(C)CCOC(=O)CN1CCCC1 (stereo not given)	TWEAK Fn14 block 68
C[C@@H]1CN([C@H](C)CO)C(=O)Cc2cc(NC(=O)CCCCCC(=O)Nc3ccccc3N)ccc2O[C@H]1CN(C)CC1CC1	none (no result: TROY NFkB inh, CF NFkB block, KKLEB tox, TWEAK Fn14 block)
CCOc1ccc(/C=N/NC(=O)c2[nH]c3ccc(C)cc3c2C)cc1	none
C[C@H]1CN([C@@H](C)CO)C(=O)c2cc(NS(C)(=O)=O)ccc2O[C@H]1CN(C)Cc1ccncc1	none (no result: TROY NFkB inh, CF NFkB block, KKLEB tox, TWEAK Fn14 block)
Cc1cccc(OCC(=O)Nc2ccccc2N2CCCCC2)c1	none (no result: LGR2 inh, EWS-Fli block)
CC1(C)c2[nH]c3ccccc3c2C[C@@H]2C(=O)N(Cc3ccccc3Cl)C(=O)N21	TWEAK Fn14 block 51
C[C@@H]1CN([C@H](C)CO)C(=O)CCCn2cc(nn2)CO[C@@H]1CN(C)S(=O)(=O)c1ccccc1	none (no result: TROY NFkB inh, CF NFkB block, KKLEB tox, TWEAK Fn14 block)
CNC(=O)C[C@H]1CC[C@H]2[C@H](COc3ccc(NC(=O)Cc4cccs4)cc3C(=O)N2C)O1	none (no result: TROY NFkB inh, CF NFkB block, KKLEB tox, TWEAK Fn14 block)
Fc1cccc(Cl)c1CNc1ccc(N2CCCC2)cc1	TWEAK Fn14 block 57
O=C(Nc1ccc2c(c1)OCCO2)C(c1cc2ccccc2o1)N1CCN(C/C=C/c2ccccc2)CC1 (stereo not given)	TROY NFkB inh 83, TWEAK Fn14 block 86
CC(=O)N1[C@H](CO)[C@@H](c2ccccc2)C12CN(Cc1cc(F)ccc1F)C2	none (no result: TROY NFkB inh, CF NFkB block, KKLEB tox, TWEAK Fn14 block)
O=C(COC(=O)c1ccc(O)cc1)NCCC1=CCCCC1	none
C=C(C)[C@@H]1CC[C@]2(C(=O)O)CC[C@]3(C)C(CCC4[C@@]5(C)CC[C@H](O)C(C)(C)C5CC[C@]43C)C12 (stereo not given in full)	CF NFkB block 79.3, KKLEB tox -75.9 (no result: LGR2 inh)
CCOc1ccccc1NC(=S)N1CCCc2ccccc21	TROY NFkB inh 54, TWEAK Fn14 block 53
C[C@@H]1CN([C@H](C)CO)C(=O)c2cc(NC(=O)Nc3ccc4c(c3)OCO4)ccc2O[C@H]1CN(C)C(=O)Nc1cccc2ccccc12	none (no result: TROY NFkB inh, CF NFkB block, KKLEB tox, TWEAK Fn14 block)
CCOc1ccc(C(C)=O)cc1COc1cccnc1[N+](=O)[O-]	TROY NFkB inh 60 (no result: EWS-Fli block)
Cc1c(O)ccc(/C=N/Nc2nc(-c3cccnc3)nc3ccccc23)c1O	CF NFkB block 61
Cc1noc(C)c1S(=O)(=O)Nc1ccc2c(c1)C(=O)N([C@@H](C)CO)C[C@H](C)[C@H](CN(C)S(C)(=O)=O)OCCCC[C@@H](C)O2	none (no result: TROY NFkB inh, CF NFkB block, KKLEB tox, TWEAK Fn14 block)
Cc1ccc(NC(=O)COC(=O)c2ccc(OC(F)F)cc2)cc1S(=O)(=O)N1CCCCC1	none
COc1ccc(OC)c(NC(=O)COC(=O)c2c3c(nc4ccccc24)CCCC3)c1	LGR2 inh 71, TWEAK Fn14 block 55
Cc1cc(C)n(-c2nc3ccccc3c(=O)n2OCC(N)=O)n1	none (no result: LGR2 inh, EWS-Fli block)
COC(=O)c1cc(NC(=O)CN(c2cccc(OC)c2)S(=O)(=O)c2ccccc2)ccc1Cl	TWEAK Fn14 block 51
Cc1[nH]c2ccccc2c1C(C#N)(C#N)C1C(=O)c2ccccc2C1=O	TROY NFkB inh 53, TWEAK Fn14 block 97
COc1ccc(Nc2nc(-c3ccccc3)nc3ccccc23)cc1	none
CS(=O)(=O)N1CCN(C/C=C/c2ccccc2)CC1	none (no result: LGR2 inh, EWS-Fli block)
CC1(C(=O)Nc2ccc3c(c2)OCO3)Cc2c(-c3cccc(C(N)=O)c3)ccnc2O1 (stereo not given)	EWS-Fli block 59
CCCC(=O)OCCNc1cc(Sc2nc3ccccc3[nH]2)c2nonc2c1[N+](=O)[O-]	CF NFkB block 92, KKLEB tox -66 (no result: EWS-Fli block)
COc1ccc2[nH]c(-c3ccc(C)cc3)cc(=O)c2c1	TWEAK Fn14 block 75 (no result: LGR2 inh, EWS-Fli block)
COc1ccc(CN(C)C[C@@H]2Oc3c(NS(C)(=O)=O)cccc3C(=O)N([C@@H](C)CO)C[C@H]2C)cc1	none (no result: TROY NFkB inh, EWS-Fli block, CF NFkB block, KKLEB tox, TWEAK Fn14 block)
C[C@@H]1CN([C@H](C)CO)C(=O)c2cc(NC(=O)Nc3ccccc3)ccc2O[C@@H](C)CCCCO[C@@H]1CN(C)C(=O)c1ccccc1	none (no result: TROY NFkB inh, CF NFkB block, KKLEB tox, TWEAK Fn14 block)
COc1ccc(S(=O)(=O)N2CCCc3ccccc32)cc1OC	TROY NFkB inh 60, TWEAK Fn14 block 56
CCN(CC)C(=O)CSc1n[nH]c(=S)n1N	TWEAK Fn14 block 84
